{"source": "PubChem BioAssay AID485317", "about": "(Broad Institute, 2010)", "note": "Where “and” joins values, the source holds several entries; their conditions need not be identical. Equal entries are not always repeated. The whole screen tested about 290,000 compounds, of which about 11,000 (3.8%) were called active.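 Rule for the calls: active = mean replicate inhibition above about 79%, with every replicate also reaching it (limit read from the data); inconclusive = only one of the two criteria met; inactive = mean below limit and not every replicate reaching it.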 This excerpt belongs to a sample that is enriched for actives."}
{"biological_target": "FAD-linked sulfhydryl oxidase ALR (Homo sapiens) (UniProt P55789)", "sequence (P55789 whole entry, looked up)": "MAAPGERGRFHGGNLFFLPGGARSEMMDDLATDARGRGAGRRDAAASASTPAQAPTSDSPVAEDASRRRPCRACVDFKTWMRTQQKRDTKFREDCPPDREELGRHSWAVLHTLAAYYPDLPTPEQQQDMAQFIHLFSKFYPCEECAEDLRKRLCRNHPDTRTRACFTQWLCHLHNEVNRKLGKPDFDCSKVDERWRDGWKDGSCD", "assay": "inhibitors of human ALR sulfhydryl oxidase, primary screen, biochemical, H2O2 detection, HRP-luminol luminescence, single point (AID 485317)", "conditions": "purified ALR, DTT oxidation, stronger effect = higher value, concentration not given here"}
{"compound": "COc1ccc(NS(=O)(=O)c2cc(NC(=O)c3ccc(S(=O)(=O)N(C)C)cc3)ccc2N2CCOCC2)cc1", "inhibition": "0.706% (inactive)"}
{"compound": "C/C(CC(=O)Nc1ccc(Cl)cc1)=N\\NC(=O)C(=O)NCCO", "inhibition": "96.1% (active)"}
{"compound": "O=C(COC(=O)c1ccccn1)NNC(=O)c1ccc(Br)cc1", "inhibition": "-1.13% (inactive)"}
{"compound": "CCC(C)Cn1c(O)cc2nn(-c3nc4ccccc4s3)c(=O)c-2c1C", "note": "(configuration not stated)", "inhibition": "98.9% (active)"}
{"compound": "CCN(CC)CCCNC(=O)COc1ccc2oc3c(c2c1)CCCC3", "inhibition": "83.3% (active)"}
{"compound": "COc1ccc(C(c2nnnn2Cc2cccs2)N2CCN(c3ccccc3)CC2)cc1OC", "note": "(configuration not stated)", "inhibition": "8.5% (inactive)"}
{"compound": "COc1ccc(C(=O)NCC(c2ccco2)N2CCc3ccccc32)cc1OC", "note": "(configuration not stated)", "inhibition": "72.4% (inactive)"}
{"compound": "O=C1CCC/C=C\\C[C@@H](CC(=O)N(CCO)Cc2ccccc2)C(=O)NCCO1", "inhibition": "0.845% (inactive)"}
{"compound": "C=CCN(CC=C)CCOc1ccccc1[N+](=O)[O-]", "inhibition": "-15.8% (inactive)"}
{"compound": "COc1cc(OC)cc(-c2c(C#Cc3ccsc3)c3cc(-c4ccc(SC)cc4)ccc3n2C)c1", "inhibition": "-4.93% (inactive)"}
{"compound": "Cc1cccc(CS(=O)(=O)c2ncc(Cl)c(C(=O)Nc3ccc(F)cc3)n2)c1", "inhibition": "98.4% (active)"}
{"compound": "Cc1ccc(Nc2ccccc2N)cc1", "inhibition": "85.9% (active)"}
{"compound": "CC1CC(=O)Nc2ccccc2N1S(=O)(=O)c1cccs1", "note": "(configuration not stated)", "inhibition": "-4.3% (inactive)"}
{"compound": "COC(=O)c1cccc(C(=O)N2CCC(CCC(=O)NCc3ccc(F)cc3)CC2)c1", "inhibition": "-3.28% (inactive)"}
{"compound": "c1ccc(-c2cnc(CN3CCN(c4ccccc4)CC3)o2)cc1", "inhibition": "88.2% (active)"}
{"compound": "COc1cc(C(=O)N(C)Cc2cccc(OC)c2OC)ccc1OCC(=O)Nc1cccc(C(F)(F)F)c1", "inhibition": "-114% (inactive)"}
{"compound": "Cc1ccc(NS(=O)(=O)c2ccc(C(C)C)cc2)cc1S(=O)(=O)N1CCOCC1", "inhibition": "4.5% (inactive)"}
{"compound": "S=C(NCC1CCCO1)N1CCN(c2ccc(Cl)c(Cl)c2)CC1", "note": "(configuration not stated)", "inhibition": "0.527% (inactive)"}
{"compound": "CCOC(=O)COc1ccc([N+](=O)[O-])cc1", "inhibition": "3.19% (inactive)"}
{"compound": "Cc1ccsc1C(=O)NC1CCCCC1C", "note": "(configuration not stated)", "inhibition": "-1.25% (inactive)"}
{"compound": "Cc1cc(C)cc(-c2nnc(SCC(=O)NC3CC3)o2)c1", "inhibition": "-0.0792% (inactive)"}
{"compound": "CC[n+]1cc(C)ccc1/C=C/c1ccc(N(C)C)cc1", "inhibition": "99.4% (active)"}
{"compound": "O=C(Nc1cc(S(=O)(=O)N2CCOCC2)ccc1N1CCOCC1)c1c(F)cccc1Cl", "inhibition": "0.0766% (inactive)"}
{"compound": "O=C(CSc1nnc(-c2cccs2)n1Cc1ccco1)c1ccc2c(c1)OCO2", "inhibition": "0.1% (inactive)"}
{"compound": "Cc1ccc(Cl)c(OCC(=O)N(C)CC(=O)Nc2ccc(N3CCOCC3)cc2)c1", "inhibition": "52.9% (inactive)"}
{"compound": "CCOc1ccc(NS(=O)(=O)c2ccc(C(=O)NCC(c3ccccc3OC)N3CCCC3)cc2)cc1", "note": "(configuration not stated)", "inhibition": "0.447% (inactive)"}
{"compound": "COc1cccc(NC(=O)CN(C)C(=O)CSC(=S)N2CCCC2)c1", "inhibition": "-14.6% (inactive)"}
{"compound": "CC(=O)N1CC(=O)N(CC(=O)Nc2ccc(Br)cc2)C1=S", "inhibition": "99.4% (active)"}
{"compound": "O=C(CSCc1ccc([N+](=O)[O-])cc1)Nc1cccc(C(=O)Nc2ccccc2C(=O)O)c1", "inhibition": "99% (active)"}
{"compound": "O=C(O)c1ccccc1C(=O)Nc1ccccc1[N+](=O)[O-]", "inhibition": "-2.15% (inactive)"}
{"compound": "CCCCNC(=O)Cn1nc(C)c(S(=O)(=O)N2CCOCC2)c1C", "inhibition": "3.23% (inactive)"}
{"compound": "COc1cccc(C(=O)Nc2ccc(N3CCN(C(=O)c4ccco4)CC3)cc2)c1", "inhibition": "-0.228% (inactive)"}
{"compound": "O=C(CC(=O)Nc1ccc(Cl)c(Cl)c1)N/N=C/c1ccc(O)cc1", "inhibition": "98.1% (active)"}
{"compound": "O=C(CNC(=O)c1ccccc1F)OCC(=O)c1c[nH]c2ccccc12", "inhibition": "-4.95% (inactive)"}
{"compound": "Cc1cc(C)nc(S/C=C/C(=O)c2ccccc2)n1", "inhibition": "18.2% (inactive)"}
{"compound": "Cc1ccc2nc(SCC(=O)N3CC(C)OC(C)C3)nc(=O)n2c1", "note": "(configuration not stated)", "inhibition": "-0.878% (inactive)"}
{"compound": "Cc1ccc2nc(NC(=O)CSc3nc(=O)n(CCCN(C)C)c4c3CCC4)sc2c1", "inhibition": "97.3% (active)"}
{"compound": "Cc1cc(NC(=O)C(C)N2C(=O)c3ccccc3S2(=O)=O)no1", "note": "(configuration not stated)", "inhibition": "3.27% (inactive)"}
{"compound": "COc1ccccc1C(=O)COC(=O)CSCC(=O)Nc1cc(C)on1", "inhibition": "1.76% (inactive)"}
{"compound": "O=c1cc(CO)oc(C(Nc2cccc([N+](=O)[O-])c2)c2ccccn2)c1O", "note": "(configuration not stated)", "inhibition": "94.5% (active)"}
{"compound": "CC(=O)C1=C(O)C(=O)N(c2ccc(S(N)(=O)=O)cc2)C1c1ccccc1F", "note": "(configuration not stated)", "inhibition": "-0.498% (inactive)"}
{"compound": "CC(C)CC1NC(=O)c2cc(Cl)ccc2-n2c1nc1ccccc1c2=O", "note": "(configuration not stated)", "inhibition": "-5.03% (inactive)"}
{"compound": "COC(=O)c1[nH]c2ccccc2c1NC(=O)CN1CCCc2ccccc21", "inhibition": "-3.93% (inactive)"}
{"compound": "COc1ncnc2c1N=C1CC(C)(C)CC(N)=C1S2", "inhibition": "99% (active)"}
{"compound": "Cc1ccc(Nc2ccc(C(N)=O)cc2[N+](=O)[O-])cc1", "inhibition": "-3.97% (inactive)"}
{"compound": "COc1ccc(/C=C(\\C#N)C(=O)ONC2=NCCCCC2)cc1", "inhibition": "12.1% (inactive)"}
{"compound": "Cc1ccc(S(=O)(=O)c2ccc(Oc3ccccc3)cc2)cc1", "inhibition": "-8.5% (inactive)"}
{"compound": "CC(C)Cn1c(SCC(=O)Nc2ccc(Cl)cc2F)nc(O)cc1=O", "inhibition": "98.5% (active)"}
{"compound": "CCN(CC(=O)Nc1ccc(OC)cc1)C(=O)c1ccc(Cl)c(S(=O)(=O)N2CCCC2)c1", "inhibition": "-0.437% (inactive)"}
{"compound": "CCN(CC(=O)NCc1ccc(Cl)cc1)C(=O)c1c(C)noc1C", "inhibition": "-1.1% (inactive)"}
{"compound": "COc1ccccc1OCc1nc2ccccc2s1", "inhibition": "2.66% (inactive)"}
{"compound": "COc1ccccc1NS(=O)(=O)c1ccc(C(=O)N2CCN(c3ccccc3O)CC2)cc1", "inhibition": "30.3% (inactive)"}
{"compound": "Cc1noc(C)c1NC(=O)Nc1ccc2c(c1)C(=O)N([C@H](C)CO)C[C@H](C)[C@@H](CN(C)S(=O)(=O)c1cn(C)cn1)O2", "inhibition": "-2.52% (inactive)"}
{"compound": "Cc1nn(-c2ccccc2)nc1C(=O)OCC(=O)N1CCCCC1C", "note": "(configuration not stated)", "inhibition": "0.513% (inactive)"}
{"compound": "Nc1c(C(=O)Nc2ccc3c(c2)OCCO3)nnn1Cc1ccccc1", "inhibition": "-23.5% (inactive)"}
{"compound": "O=C(CN1CCN(S(=O)(=O)c2cccc(Cl)c2)CC1)N1CCCCC1", "inhibition": "14.4% (inactive)"}
{"compound": "Cc1ccc(C(=O)OCC(=O)N2CC(C)CC(C)C2)cc1S(=O)(=O)N1CCCCC1", "note": "(configuration not stated)", "inhibition": "-62.3% (inactive)"}
{"compound": "Cc1ccc(-c2c3c(=O)n(C)c(=O)n(C)c3cn2-c2ccccc2O)cc1", "inhibition": "-5.8% (inactive)"}
{"compound": "CN(CC(=O)Nc1ccc(Cl)cc1)CC(=O)Nc1cccc2ccccc12", "inhibition": "2.05% (inactive)"}
{"compound": "CC(C)Cc1nc(N2CCOCC2)c(C#N)c2c1CCC2", "inhibition": "-5.9% (inactive)"}
{"compound": "O=C(N/N=C/c1c[nH]c2ccccc12)c1ccccc1O", "inhibition": "41.8% (inactive)"}
{"compound": "CC(C)(C)OC(=O)C[C@@H]1C/C=C\\C[C@@H](CC(=O)N[C@H](CO)Cc2ccccc2)C(=O)NC[C@@H](c2ccccc2)OC1=O", "inhibition": "-0.924% (inactive)"}
{"compound": "CS(=O)(=O)N1CCN=C1SCc1ccc(F)cc1", "inhibition": "98.4% (active)"}
{"compound": "O=C(CSc1nc(Nc2ccccc2)nc(N2CCOCC2)n1)Nc1cc(Cl)ccc1O", "inhibition": "-0.209% (inactive)"}
{"compound": "CCNC(=O)CSc1nc(-c2ccccc2)cs1", "inhibition": "-7.87% (inactive)"}
{"compound": "O=C(O)c1ccc(N/N=C/c2cn(-c3ccccc3)nc2-c2cccs2)cc1", "inhibition": "98.9% (active)"}
{"compound": "CCn1c(SCC(=O)Nc2nccs2)nnc1-c1ccco1", "inhibition": "-4.02% (inactive)"}
{"compound": "CCOc1ccc(N=Cc2c(O)n(-c3cccc(C)n3)c(=O)c3ccccc23)cc1", "inhibition": "-11.1% (inactive)"}
{"compound": "CC(C)n1cnc2c(NCc3ccccc3)cc(N[C@@H](CO)Cc3ccccc3)cc21", "inhibition": "-30.8% (inactive)"}
{"compound": "CCOc1ccc(NC(=O)CN(C)C(=O)COc2cccc(CC)c2)cc1OCC", "inhibition": "-14.9% (inactive)"}
{"compound": "COC(=O)c1c(-c2ccc(C)cc2)csc1N", "inhibition": "97.8% (active)"}
{"compound": "Cc1csc(NC(=O)CSc2nc(=O)n(CCCN(C)C)c3c2CCC3)n1", "inhibition": "-272% (inactive)"}
{"compound": "COc1ccc(C)cc1NC(=O)CSc1nc(SC)ns1", "inhibition": "-1.75% (inactive)"}
{"compound": "CCc1nnc(NC(=O)c2cc(S(=O)(=O)N3CCCCC3)ccc2C)s1", "inhibition": "-5.04% (inactive)"}
{"compound": "Cc1nn(C)cc1C(=O)c1ccccc1", "inhibition": "-7.74% (inactive)"}
{"compound": "COc1ccc(N=Nc2ccc(O)c(P(=O)(c3ccccc3)c3ccccc3)c2)cc1", "inhibition": "-4.29% (inactive)"}
{"compound": "CCOC(=O)Cc1csc(NC(=O)CSc2ccc(Br)cc2)n1", "inhibition": "-32.4% (inactive)"}
{"compound": "C=Cn1c(C(=O)O)ccc1-c1ccc(OC)cc1", "inhibition": "6.07% (inactive)"}
{"compound": "CCc1ccc(OC(C)C(=O)Nc2ccc(S(=O)(=O)Nc3cc(C)on3)cc2)cc1", "note": "(configuration not stated)", "inhibition": "9.12% (inactive)"}
{"compound": "CC(C)(C)c1ccc(OC2=CS(=O)(=O)c3ccccc32)cc1", "inhibition": "4.58% (inactive)"}
{"compound": "Cc1ccc(-c2nn(-c3ccccc3)cc2CN(Cc2ccccc2)C(=O)CCC(=O)O)o1", "inhibition": "97.6% (active)"}
{"compound": "O=C(COC(=O)c1ccco1)Nc1ccc(Cl)cn1", "inhibition": "-2.69% (inactive)"}
{"compound": "O=C(O)/C=C/C(=O)Nc1ccc(F)cc1F", "inhibition": "5.9% (inactive)"}
{"compound": "O=C(COc1ccccc1F)NNC(=O)c1cc(Br)ccc1Cl", "inhibition": "-9.96% (inactive)"}
{"compound": "O=C1CSC(c2cccc(F)c2)N1c1ccc(O)cc1", "note": "(configuration not stated)", "inhibition": "-57.5% (inactive)"}
{"compound": "CCOc1ccc(CCNC(=O)C2=C(C)C(=O)OC23CCC(C)CC3)cc1OCC", "note": "(configuration not stated)", "inhibition": "-1.93% (inactive)"}
{"compound": "O=C(CCOc1ccccc1)NCc1ccccc1", "inhibition": "-6.56% (inactive)"}
{"compound": "COC(=O)/C=C/C(=O)NCc1ccco1", "inhibition": "79.8% (active)"}
{"compound": "COc1ccc(OCC(=O)Nc2ccc(N3CCC(C)CC3)cc2)cc1", "inhibition": "1.79% (inactive)"}
{"compound": "CCN(CCCNC(=O)CCn1c(=O)[nH]c2ccsc2c1=O)c1ccccc1", "inhibition": "99.3% (active)"}
{"compound": "C=CCn1c(P(C)(=O)O)nc2ccccc21", "inhibition": "-17.7% (inactive) and -5.83% (inactive)"}
{"compound": "NCCN1CCN2C(=O)CN(C(=O)c3ccccc3)CC12", "note": "(configuration not stated)", "inhibition": "1.22% (inactive)"}
